Data as given in PubChem BioAssay AID1159580 (chemical genetic matrix, 2015).
The campaign covered roughly 5,500 compounds. About 2,000 (36%) were called active. Roughly 18% stayed inconclusive and do not appear here. Rule as the data show it: active = normalized growth mostly below about 0.91 (no sharp cut-off); inconclusive = no clear call, values can overlap the other calls; inactive = mostly above about 0.92. The list shows a part of the results.

Assay: chemical genetic growth profiling, strain panel (AID 1159580);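 also: tested at 20 µM; growth read once vehicle control cultures reached saturation at 30 °C; 1 = growth at the plate median or of vehicle wells; lower values mean less growth of the strain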
Conditions: growth OD
[1] = S. cerevisiae deletion strains, locus YAL013W, strain DEP1, hits give low values
[2] = S. cerevisiae deletion strains, locus YBR229C, strain ROT2, hits give low values
[3] = S. cerevisiae deletion strains, locus YCL061C, strain MRC1, hits give low values
[4] = S. cerevisiae deletion strains, locus YDL101C, strain DUN1, hits give low values
[5] = S. cerevisiae deletion strains, locus YDL134C, strain PPH21, hits give low values
[6] = S. cerevisiae deletion strains, locus YDR150W, strain NUM1, hits give low values
[7] = S. cerevisiae deletion strains, locus YEL061C, strain CIN8, hits give low values
[8] = S. cerevisiae deletion strains, locus YGR078C, strain PAC10, hits give low values
[9] = S. cerevisiae deletion strains, locus YHR030C, strain SLT2, hits give low values
[10] = S. cerevisiae deletion strains, locus YHR087W, strain rtc3, hits give low values
[11] = S. cerevisiae deletion strains, locus YJR043C, strain POL32, hits give low values
[12] = S. cerevisiae deletion strains, locus YJR075W, strain HOC1, hits give low values
[13] = S. cerevisiae deletion strains, locus YKL190W, strain CNB1, hits give low values
[14] = S. cerevisiae deletion strains, locus YLR039C, strain RIC1, hits give low values
[15] = S. cerevisiae deletion strains, locus YLR058C, strain SHM2 (second series), hits give low values
[16] = S. cerevisiae deletion strains, locus YLR085C, strain ARP6, hits give low values
[17] = S. cerevisiae deletion strains, locus YLR262C, strain YPT6, hits give low values
[18] = S. cerevisiae deletion strains, locus YML094W, strain GIM5, hits give low values
[19] = S. cerevisiae deletion strains, locus YMR219W, strain ESC1, hits give low values
[20] = S. cerevisiae deletion strains, locus YMR263W, strain SAP30, hits give low values
[21] = S. cerevisiae deletion strains, locus YMR307W, strain GAS1, hits give low values
[22] = S. cerevisiae deletion strains, locus YNL153C, strain GIM3, hits give low values
[23] = S. cerevisiae deletion strains, locus YNL298W, strain CLA4 (second series), hits give low values
[24] = S. cerevisiae deletion strains, locus YNL322C, strain KRE1, hits give low values
[25] = S. cerevisiae deletion strains, locus YNR030W, strain Alg12, hits give low values
[26] = S. cerevisiae deletion strains, locus YPL055C, strain LGE1, hits give low values
[27] = S. cerevisiae deletion strains, locus YPL241C, strain CIN2, hits give low values
[28] = S. cerevisiae deletion strains, locus YPR135W, strain CTF4, hits give low values
[29] = S. cerevisiae strains, strain wild type, hits give low values

Measured: normalized growth

Cc1ccc(-c2csc(-c3ccc(Oc4ccc(C(F)(F)F)cn4)cc3)n2)c(C)c1
inactive: [1] 0.995 | [2] 1 | [3] 1.02 | [4] 1.03 | [5] 0.992 | [6] 1.01 | [7] 1 | [8] 1.01 | S. cerevisiae deletion strains, locus YGR229C, strain SMI1, hits give low values 0.996 | [9] 1.06 | [10] 0.995 | [11] 1.01 | [12] 1.03 | [13] 0.993 | [14] 1.03 | [15] 1 | [16] 1.17 | [17] 0.996 | [18] 1 | [19] 0.998 | [20] 1.03 | [21] 1.24 | [22] 1.02 | [23] 1 | [24] 1 | [25] 1 | [26] 1.01 | [27] 1.03 | [28] 0.966 | [29] 0.988

N#Cc1ccc(-c2csc(-c3ccc(Oc4ccc(C(F)(F)F)cn4)cc3)n2)cc1
active: [27] 1.33 [resistant]
inactive: [1] 0.98 | [2] 1 | [3] 1.01 | [4] 1.03 | [5] 0.986 | [6] 1.01 | [7] 1.01 | [8] 0.996 | [9] 1.03 | [10] 0.984 | S. cerevisiae deletion strains, locus YJL187C, strain SWE1, hits give low values 1 | [11] 1.01 | [12] 1.03 | [13] 1.01 | [14] 0.974 | [15] 1 | [16] 1.14 | [17] 0.974 | [18] 0.99 | [19] 1 | [20] 1.03 | [21] 1.32 | [22] 1.02 | [23] 1 | [24] 0.994 | [25] 1 | S. cerevisiae deletion strains, locus YOL006C, strain TOP1, hits give low values 1.05 | [26] 0.998 | [28] 0.88 | [29] 0.99
